In the experiment the target is RUNX1 (UniProt Q01196). Briefly: RUNX1 binding intensity (PBM fluorescence) in presence of ETS1, normalised to RUNX1-only experiment (arbitrary fluorescence units); higher = stronger binding. As to conditions: RUNX1 concentration 2 nM; ETS1 concentration 25 nM. How it is done:
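Cooperative gcPBM on 36-bp genomic probes with neighbouring ETS1 and RUNX1 sites. Recombinant human RUNX1 (2 nM) was incubated alone or with ETS1 (25 nM) and detected with anti-RUNX1 antibody plus Alexa488 secondary. Values are medians over 4 replicate spots; the RUNX1+ETS1 data were normalised to the RUNX1-only data. The probes sit in constant array flanks that are not printed.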
Sequence of RUNX1 (Q01196 whole entry): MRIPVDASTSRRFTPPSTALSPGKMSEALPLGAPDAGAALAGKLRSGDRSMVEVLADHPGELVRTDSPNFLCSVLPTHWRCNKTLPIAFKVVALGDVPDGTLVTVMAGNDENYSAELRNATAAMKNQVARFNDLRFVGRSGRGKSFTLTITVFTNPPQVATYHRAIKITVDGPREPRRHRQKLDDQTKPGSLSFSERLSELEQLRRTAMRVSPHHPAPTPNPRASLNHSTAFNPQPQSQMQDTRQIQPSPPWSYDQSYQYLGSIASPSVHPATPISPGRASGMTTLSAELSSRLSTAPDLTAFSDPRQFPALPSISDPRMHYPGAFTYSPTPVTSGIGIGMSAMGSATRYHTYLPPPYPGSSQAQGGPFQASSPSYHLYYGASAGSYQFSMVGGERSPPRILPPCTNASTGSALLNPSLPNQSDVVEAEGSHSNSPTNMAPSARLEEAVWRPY
With CCCATTTCCTGCTCTCCAGAGTTAACCACTGAAGTC, the RUNX1 binding intensity worked out at 3490.

As to GTTGGGCTTTGAGGATGTGGGTTCTAGAAGTTTACA, the RUNX1 binding intensity was determined as 1050.

Turning to AGCGACAGCGGATGCTCTCTGGCCGCAACATTCTTT, the RUNX1 binding intensity was 1080.

On to CATGTGCTTCCGGCTTGATCTGTGGTTATTCTGGTT, for which the RUNX1 binding intensity came to 3010.

For CCTGCAGCAACAGGATGTGGTTTGAAAGGATGAAAG, the RUNX1 binding intensity was 6460.

Regarding TATCTCCTATCTCCAGGAAGTGGTTAGCCCTAGGAG, the RUNX1 binding intensity was determined as 1870.

On to CTAGCAGGAAACAGACAGACCCAGCCACAGAATCTC, for which the RUNX1 binding intensity turned out to be 884.

Turning to TGAAGCAGGCGGAAGTGCTGTGGTTTCTGGCGACTG, the RUNX1 binding intensity was 2830.

On to CACCTCCTCTCCGGATGCGGTTTGTTCTGCTTGTAG, for which the RUNX1 binding intensity turned out to be 6810.

CATTCAGTAAAAGGATGTGGTTTAGAACAGATGAAA: the RUNX1 binding intensity worked out at 2150.

On to GAAGGAAGTGGAGACAGTAAGGGGAAACCACAAACC, for which the RUNX1 binding intensity amounted to 1190.

With AAATACCAGCCCACTTCCTGTGGCTTTGATCTGCAG, the RUNX1 binding intensity is 5090.

In the case of AAGAAAAAGGGAGGATGTGGTTTAGCAAAAGCACTG, the RUNX1 binding intensity came to 2230.

Consider GAGGGACAGGATGCCGCCAGGAACCACAAGAGCTTC, for which the RUNX1 binding intensity turned out to be 1300.

Consider TTTATCATGAATGCAGGATGTGGGCAGACTCACAGC, for which the RUNX1 binding intensity was 1280.

For GGGGCAGCTTCCGGCAGGAGAGCCCGCATTCACGGC, the RUNX1 binding intensity is 2360.

Turning to ACAGATAGTGATATCCTGTGGTCAATTCCCTCCCCT, the RUNX1 binding intensity amounted to 2280.

Turning to GCGCAAAGCCGGAAGGAGGGGTTTGCGGCTGGGGAG, the RUNX1 binding intensity is 1360.

As for ATGGCGGAGCGGAAGTCCCAGCCACAACGCGAAAAG, the RUNX1 binding intensity stood at 1370.

Consider GCTAGACAGGAAACAGTGAGCTTCTGTGGGCAGGAG, for which the RUNX1 binding intensity stood at 1060.

Consider CTGACGCATTTCCGGCCTTTGCGGTTGATCGGTCAT, for which the RUNX1 binding intensity turned out to be 18100.

For AACAGGCAAAGGACAGGATGTGGTGAGCGTCGGCCC, the RUNX1 binding intensity is 3040.

Regarding AGTGCAGAGTGGACAGGATGTGGTGGAGGTGAGAGA, the RUNX1 binding intensity came out at 1500.

Consider AGCACCCGGAAGTCGGAGCTGCGCACGCACCGCGGG, for which the RUNX1 binding intensity is 1210.

For CATAGACCGGATGCCTCGTCAACCACAGAAACCAAT, the RUNX1 binding intensity turned out to be 2940.

With GCACCCGGCACTACTTCCCGACCCGCATCCCCCGCC, the RUNX1 binding intensity turned out to be 1320.

With TTCTGTAGCTTAGGATGTGGGTTTCTTTGTTTCTGA, the RUNX1 binding intensity came out at 1030.

With GCGCGGCCCGGAAGGGGGTAACCGCTGAGTCTTTGA, the RUNX1 binding intensity was 1010.

In the case of TTGCCATTCCAGGAAATGAGCTTACCACATTGACTG, the RUNX1 binding intensity came to 1070.

Consider GACTTTTACGGAAATAGCAGTCCAAAACCGCGTCTA, for which the RUNX1 binding intensity came to 1170.

For GAGAAACAGGAAGAGGGGTGGTGGTTACGGAACACG, the RUNX1 binding intensity is 1340.

With AACAGGAAGTGGTCTTAGAGATCATGCGGTTCAGAG, the RUNX1 binding intensity is 2350.

Regarding TCCTCCCACGGGAAGTGCCGTAGGACCGCAGCCCGA, the RUNX1 binding intensity was 1020.

CAAGAGAAAGGAAGTGGAAGCTCTTGTGGTCTGGAA: the RUNX1 binding intensity amounted to 1240.

Regarding TGGGGACCACTGTCAGGATGTGGTCACTGGAGTCAC, the RUNX1 binding intensity is 1540.

TTCACTTCCACCACTTCCTGTGGGTTTTGTTCATCC: the RUNX1 binding intensity amounted to 5560.

As for ACTGAACAAACCGGATGTGGTTGCCACCTGCAATCT, the RUNX1 binding intensity is 21800.

Turning to ATTTCGCTGAAAACAGGAAACCACGAAGCCCAGATG, the RUNX1 binding intensity came to 1250.

Turning to GTGGGGCAGGATGTGCTTGCCTGGCTGCGGTTGGAC, the RUNX1 binding intensity was 2230.

For TCTCGTCCGGTCCTTGCTCCCCCTCCCCGCAGCGCT, the RUNX1 binding intensity was 1980.

The record behind these values is the supplement of paper PMC10681739.
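Further: Full-length recombinant human ETS1 or RUNX1 bound to double-stranded 36-bp genomic probes on microarrays, detected by protein-specific primary antibody and Alexa488 secondary, spot fluorescence as median of four replicate spots.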
